# Data taken from PMC4336329 (PLoS ONE, 2015).
# The campaign covered roughly 310,000 compounds. About 14,000 (4.5%) showed an effect of 50% or more. Effects have a minus sign here. For the sample, strong results were picked, then their nearest neighbours and some compounds at random.
# Target: human ether-à-go-go-related gene (hERG) potassium channel (human, UniProt Q12809)
# Assay: primary screen, population patch clamp on CHO cells stably expressing hERG; higher = less effect of the substance
# 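Note: peak tail current of the secondary pulse compared with the same well before compound.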
# human ether-à-go-go-related gene (hERG) potassium channel, sequence (Q12809 whole entry, looked up): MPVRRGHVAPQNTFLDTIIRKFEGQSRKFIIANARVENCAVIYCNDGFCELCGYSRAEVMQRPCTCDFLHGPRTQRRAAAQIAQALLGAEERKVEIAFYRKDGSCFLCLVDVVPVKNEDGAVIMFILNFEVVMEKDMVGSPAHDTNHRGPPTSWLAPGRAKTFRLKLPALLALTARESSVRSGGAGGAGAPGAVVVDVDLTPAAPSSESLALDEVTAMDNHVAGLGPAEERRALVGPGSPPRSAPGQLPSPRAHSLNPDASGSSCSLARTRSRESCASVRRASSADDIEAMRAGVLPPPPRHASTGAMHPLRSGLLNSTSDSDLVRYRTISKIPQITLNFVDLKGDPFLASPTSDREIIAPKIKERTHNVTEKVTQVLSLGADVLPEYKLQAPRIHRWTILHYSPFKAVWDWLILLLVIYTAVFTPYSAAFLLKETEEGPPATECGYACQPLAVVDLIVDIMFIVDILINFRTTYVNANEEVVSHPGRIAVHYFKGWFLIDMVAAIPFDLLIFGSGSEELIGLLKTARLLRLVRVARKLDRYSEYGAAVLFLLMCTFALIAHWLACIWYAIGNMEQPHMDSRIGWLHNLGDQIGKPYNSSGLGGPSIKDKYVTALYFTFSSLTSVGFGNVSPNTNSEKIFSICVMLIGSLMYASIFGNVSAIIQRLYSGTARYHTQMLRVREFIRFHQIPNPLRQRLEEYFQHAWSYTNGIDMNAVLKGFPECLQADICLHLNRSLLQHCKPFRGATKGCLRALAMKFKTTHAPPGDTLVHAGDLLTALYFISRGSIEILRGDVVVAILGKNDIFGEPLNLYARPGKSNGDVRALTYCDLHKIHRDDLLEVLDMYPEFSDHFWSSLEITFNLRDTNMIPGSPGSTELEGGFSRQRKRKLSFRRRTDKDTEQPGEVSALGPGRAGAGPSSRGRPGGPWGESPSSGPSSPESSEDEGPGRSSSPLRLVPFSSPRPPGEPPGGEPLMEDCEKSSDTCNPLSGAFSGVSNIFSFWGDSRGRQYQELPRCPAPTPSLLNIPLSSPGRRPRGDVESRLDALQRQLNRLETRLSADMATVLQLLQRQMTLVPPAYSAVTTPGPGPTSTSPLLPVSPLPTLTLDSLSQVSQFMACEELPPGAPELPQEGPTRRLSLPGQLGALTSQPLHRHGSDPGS
row,Structure (SMILES),"hERG current change (%, negative = inhibition) at 10uM [%]"
1,Cc1ccc2c(c1)C(c1ccc(N3CCOCC3)cc1)=NNC(c1cccs1)=N2,1.66
2,COc1ccccc1N1CCN(CCCCOc2ccc(F)cc2)CC1.Cl,-72.8
3,O=C(c1ccco1)c1cn(Cc2ccc(Cl)cc2)c2ccccc12,15.9
4,CC(c1ccccc1)n1cncc1C(=O)O (stereo not drawn),18
5,COc1ccc(N2CCN(C(=O)c3cn(CC4CCCCC4)nn3)CC2)cc1,-14.3
6,CCOC(=O)C1CCCN(c2c(N3CCC(N4CCCCC4)CC3)c(=O)c2=O)C1 (stereo not drawn),-0.665
7,Cc1sc2ncnc(NCC3COc4ccccc4O3)c2c1C (stereo not drawn),-13.6
8,Cc1ccc(C(=O)C(C)OC(=O)Cn2cnc3c2c(=O)n(C)c(=O)n3C)cc1 (stereo not drawn),-0.153
9,CC1(C)CC(NC(=S)NC(=O)c2cc(Br)ccc2Cl)CC(C)(C)N1,-53.3
10,Cc1ccc(-n2c(=O)[nH]cc(C(=O)Nc3ccc4c(c3)OCCO4)c2=O)cc1,18.3
11,O=C(c1ccccc1)N(Cc1cccnc1)C1(C(=O)Nc2ccccc2)CCCCC1,5.29
12,C=CCn1c(SCC(=O)NCCO)nc2sc(C)c(C)c2c1=O,11.6
13,COc1ccc(N/C=C/C(=O)c2ccc(Cl)cc2)cc1,-13.7
14,Cc1ccc(CNC(=O)c2ccc(CS(=O)Cc3cccc(Cl)c3)o2)cc1 (stereo not drawn),-21.5
15,O=C(c1ccc([N+](=O)[O-])cc1)N1CCc2ccccc2C1,-44.7
16,CCOC(=O)N1CCN(C(=O)Cn2ncc3c2-c2ccccc2OC3)CC1,-3.57
17,O=C(CCN1C(=O)c2ccccc2C1=O)Nc1sc2c(c1C(=O)NCc1ccco1)CCCC2,-13.2
18,O=C(N/N=C/c1cn(-c2ccccc2)nc1-c1cccs1)c1ccncc1,-10.2
19,CCOC(=O)C1=C(C)NC(C)=C(C(=O)OCC)C1C(=O)OCC(=O)N1CCc2ccccc21,-1.82
20,Cc1ccc(NC(=O)C2CCN(C(=O)[C@@H]3Cc4ccccc4CN3)CC2)cc1,-67.3
21,Cc1cc(C)cc(N2CC(C)Cn3c2nc2c3c(=O)[nH]c(=O)n2C)c1 (stereo not drawn),-2.03
22,CCOc1ccc(S(=O)(=O)N(C)c2ccc(OCC(=O)N3c4ccc(C)cc4C4CN(C)CCC43)cc2)cc1 (stereo not drawn),-38.5
23,CCOc1ccc(C(=S)N2CCN(C)CC2)cc1,-82.2

row,Structure (SMILES),"hERG current change (%, negative = inhibition) at 10uM [%]"
1,Cl.O=S(=O)(NCC(c1ccco1)N1CCCCC1)c1ccccc1C(F)(F)F (stereo not drawn),-6.8
2,COc1ccc(/C=C/C(=O)NCCOc2ccc(C)cc2)cc1,6.3
3,O=C(NC(=S)N1CCN(C/C=C/c2ccccc2)CC1)c1ccco1,-35
4,CCOC(=O)C1CCN(C(=O)C2CCCN(c3ncnc4c3nc3n4CCCCC3)C2)CC1 (stereo not drawn),-34.1
5,O=C(CCCc1nc(-c2ccccc2Cl)no1)NCc1cccnc1,-2.1
6,C/C(=N/NC(=O)CNC(=O)c1ccco1)c1ccc(Cl)cc1,-1.47
7,CCCCCCNCC(=O)N1CCC(Cc2ccccc2)CC1,-71.7
8,Cc1ccc(C(=O)c2c3ccc(C(F)(F)F)cc3[n+]([O-])n2CCCC(N)=O)cc1,-62.9
9,O=C(COc1ccc(Br)cc1)N/N=C1/SCC(=O)N1Cc1ccco1,-59.8
10,C=CCn1c(SCC(=O)N(CC)C2CCS(=O)(=O)C2)nc2ccccc2c1=O (stereo not drawn),-79.2
11,Cc1ccc(-c2cc(C(F)(F)F)n3nc(C(=O)NCCCn4ccnc4)cc3n2)cc1C,-20.6
12,CCOc1ccc2c(c1)N(C(=O)CN1C(=O)CCC1=O)C(C)(C)C=C2C,-22.8
13,CCOC(=O)N1CCN(S(=O)(=O)N2CCCC(C(=O)NCCCN3CCCCC3)C2)CC1 (stereo not drawn),10
14,c1ccc2c(c1)ncn2-c1ccc(-c2ccnc3ncnn23)cc1,-68
15,CCNC(=S)N(CCc1cccc(C)c1)Cc1cc2cc(OC)c(OC)cc2[nH]c1=O,-22.4
16,CCCC(NCC(O)COc1ccc(-c2ccccc2)cc1)c1ccccc1 (stereo not drawn),10.3
17,COc1ccc(C(=O)Nc2cc([N+](=O)[O-])ccc2N2CCN(C)CC2)cc1,-30.3
18,COc1cc(OC)c(C2SCCS2)c(OC)c1,2.14
19,CC(=NCCC1=CCCCC1)c1c(O)n(-c2ccccc2)c(=O)[nH]c1=O,4.58
20,COc1ccccc1N1CCN(CCCCCCOc2ccc(F)cc2)CC1,-67.2
21,Clc1ccc(-c2cnc3n2CCC3)cc1,-23.1
22,CCCCCCNc1cc(C)oc(=O)c1C(C)=O,-34.2
23,Cc1ccc(C)c(NC(=O)CSc2nnc(CCNC(=O)OC(C)(C)C)o2)c1,-12.3

row,Structure (SMILES),"hERG current change (%, negative = inhibition) at 10uM [%]"
1,CN(C(=O)c1nn(C)c2c1CSc1ccccc1-2)c1ccccc1Cl,3.14
2,O=C1c2ccccc2C(=O)N1CCCc1nc2ccccc2c(=O)n1-c1cccnc1,-39.7
3,Brc1ccc(-n2cc(-c3ccccc3)c3c(NN4CCOCC4)ncnc32)cc1,-15.7
4,[N-]=[N+]=NC[C@H](Cc1ccccc1)N1CCN(Cc2ccccc2)CCC1=O,3.9
5,O=c1c2ccccc2c(-c2ccccc2)nn1-c1ccc(Cl)c(Cl)c1,13.3
6,Cc1ccc(/C=C/C(=O)NCCCN2CCN(CCCNC(=O)/C=C/c3ccc(C)o3)CC2)o1,-78.3
7,CCCn1c(N)c(Sc2ccc(Cl)cc2)c(=O)n(CCC)c1=O,-43.3
8,Cc1cc(-c2ccccc2)nc2cc(C(=O)NCCCn3ccnc3)nn12,-22.2
9,CCOC(=O)c1ccc(NC(=S)NC(=O)COc2ccccc2)cc1,11
10,CCOc1ccccc1NC(=O)Nc1cc(S(=O)(=O)N(C)C)ccc1C,15
11,COC(=O)C1Cc2ccccc2CN1S(=O)(=O)c1ccc(C)cc1 (stereo not drawn),1.57
12,O=C(NCCc1ccccc1Cl)c1cc(COc2ccc(F)cc2F)on1,7.59
13,O=c1c(Cl)c(N2CCOCC2)cnn1-c1ncc(C(F)(F)F)cc1Cl,5.44
14,N#CC(C(=O)NC1CC1)c1nc2ccccc2nc1N1CCN(C/C=C/c2ccccc2)CC1 (stereo not drawn),-58.9
15,CC(O)CNc1nc2c(c(=O)n(Cc3ccc(Br)cc3)c(=O)n2C)n1C (stereo not drawn),-12.6
16,CCOc1ccc(NCc2cccn2-c2nnc(N3CCC(C(=O)NCCCN4CCCCC4C)CC3)s2)cc1 (stereo not drawn),-53.8
17,COc1ccc(-c2c(C(C)=O)c(C)nc3sc4c(=N)n(N)cnc4c23)cc1,3.48
18,Cc1nc(NCc2ccco2)c2c3c(sc2n1)CCC3,-24.3
19,Cc1nc(COc2ccc(C(=O)NCc3ccccc3CN3CCCCC3)cc2)cs1,-52.5
20,COc1cccc(C(c2c(O)nc(SC)n(C)c2=O)c2c(O)nc(SC)n(C)c2=O)c1,0.717
21,COC(=O)c1cccc(S(=O)(=O)N2CCC(NC(=O)NC34CC5CC(CC(C5)C3)C4)CC2)c1,4.44
22,COc1cc2c(c(OC)c1OC)C(=O)CC2,15.6
23,COc1ccccc1CNC(=O)C1CC2Cn3c(nc4ccccc43)C2N1C (stereo not drawn),-9.34

row,Structure (SMILES),"hERG current change (%, negative = inhibition) at 10uM [%]"
1,Cc1c(NC(=O)c2ccccc2NC(=O)COc2ccccc2)cccc1C(=O)O,14.2
2,COc1ccc(S(=O)(=O)N2CCCC(N(C)CCc3ccccc3)C2)cc1OC (stereo not drawn),-66.5
3,Cc1ccc2nc3c(cc(C(=O)NCc4ccco4)c(=N)n3C3CCCC3)c(=O)n2c1,-75.8
4,Cc1cc(C(=O)N/N=C/c2c[nH]c3ccccc23)c(C)o1,-27.4
5,Cc1ccc(/C=N/Nc2nc(C(C)(C)C)cs2)o1.Cl,-22.5
6,Cl.Nc1c2c(nc3ccccc13)CCCC2,-39.7
7,COc1ccc(C2CC(c3cccs3)=NN2C(=O)CSc2nc(=O)n3ccccc3n2)cc1 (stereo not drawn),-57.5
8,CCNc1ccc(C(=O)OCC)cc1NC(=O)c1cc(S(=O)(=O)N2CCOCC2)ccc1C,-10.9
9,Cc1ccc(C)c(CSc2ccc3nnc(-c4ccccn4)n3n2)c1,-76.5
10,S=C(Nc1ccccc1)Nc1ccc2cn[nH]c2c1,-14.5
11,Cn1c(SCC(=O)NCc2ccco2)nnc1-c1cccs1,3.45
12,O=C(NCC1CC1)c1cc(-c2ccccc2)nn1CC1CC(c2cccnc2)=NO1 (stereo not drawn),-25
13,Cc1nn(C)c(C)c1NC(=O)c1cnn2c(C(F)F)cc(-c3ccccc3)nc12,40.4
14,NC(=O)COc1ccc(Cc2ncc(C(F)(F)F)cc2Cl)cc1,-2.34
15,CCn1c(COc2ccc3c(c2)CCCC3)nnc1SCC(=O)Nc1ccc(C(=O)OC)cc1,5.43
16,CCOc1c(C)cc2[nH]c(CCC(=O)O)nc2c1C.Cl,-0.00982
17,COc1cc([N+](=O)[O-])c(C(=O)N2CCOCC2)c([N+](=O)[O-])c1,7.66
18,CCc1ccc(NS(=O)(=O)c2ccc3oc(=O)ccc3c2)cc1,-1.91
19,CN(C)CCCOc1cccc(Oc2ccccc2)c1.O=C(O)C(=O)O,-34.5
20,CCCC1Cc2c(sc(N)c2C#N)CO1 (stereo not drawn),2.5
21,CCCCN1C(Nc2ccccc2)=NC[C@@H]1C,14.4
